Screening data as filed in PubChem.
RAM inhibit: inhibitors of the yeast RAM network, primary screen, dse1pr::URA3 reporter, 5-FOA selection | S. cerevisiae dse1pr::URA3 reporter, 5-FOA growth OD615, 2 d; analog-sensitive cbk1-as2 kinase mutant strain | inhibition, % at 50 µM | actives 1.8% (n = 190,000);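 active = inhibition above a set limit, 3 SD over mean compound inhibition, cut at about 8.4% in these data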;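 note: inhibition rescues growth on 5-FOA so higher OD means more RAM inhibition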
CHOP inhibitor: inhibitors of CHOP promoter induction, primary screen, cell-based, unfolded protein response, luciferase reporter; CHO-K1 CHOP-promoter luciferase, tunicamycin-induced, 15-18 h; actives 3.8% (n = 220,000); inhibition, % at 10 µM; AID 2732, 2010;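 active = compounds that reduced the stress-induced luciferase reporter signal by more than about 70% of percent inhibition, limit read from the data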
WT yeast gro inh: growth inhibition of WT strain, primary screen, mitochondrial fusion inhibitor project, WT and mutant strains, chemical genetic; actives 2.1% (n = 190,000); AID 1362, 2008; mitochondrial fusion phenotypic screen; inhibition, % at 10 µM; in the data active = inhibition above about 58%; tested in S. cerevisiae
Lmaj promast: Leishmania major promastigote growth inhibition, primary screen. Leishmania major promastigotes, resazurin fluorescence viability. inhibition, % at 10 µM. actives 9% (n = 200,000); in the data active = inhibition above about 50%;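 note: promastigotes grown with compound for 44 hours at 28 °C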
Of the large screens only hits and unclear results are named; the others gave an inactive call. Shown are actives, neighbours in structure and some others; about 13% of the full set was active somewhere.

N#CCCn1nc(-c2ccccc2)cc1Nc1ccccc1NC(=O)c1cccs1	Lmaj promast 59
CCCOc1ccc(-c2nc(C#N)c(NCC3CCCO3)o2)cc1 (stereo not given)	Lmaj promast 92
Cc1ccc(/C(N)=N/OC(=O)N2c3ccccc3Sc3ccccc32)cc1	Lmaj promast 100 (no result: RAM inhibit, CHOP inhibitor, WT yeast gro inh)
CN(C)C=Nc1ccccc1C1C=NNC1=O (stereo not given)	none (no result: RAM inhibit, WT yeast gro inh, Lmaj promast)
N/C(CN1CCCCC1)=N\S(=O)(=O)c1cc(Cl)cc(Cl)c1	none (no result: RAM inhibit, WT yeast gro inh, Lmaj promast)
Cc1ccccc1C(=O)Nc1nnc(CC(=O)N/N=C/c2ccncc2)s1	none (no result: RAM inhibit, WT yeast gro inh, Lmaj promast)
Nc1nnnn1CC(=O)OCc1cccc(Br)c1	none
Cc1cccc(OCC2=NS(=O)(=O)c3ccccc3N2)c1	none
O=C(CCc1ccccc1)n1nc(-c2ccccc2)nc1NCc1ccco1	none
S=C(NC1CCCCC1)N1CCn2cccc2C1c1cccnc1 (stereo not given)	Lmaj promast 97.6
Cc1cc2ncn(CCOc3ccccc3C#N)c2cc1C	none
CC1CCN(c2nnc(-c3ccccc3)c3ccccc23)CC1	none
COc1ccc(NC(=O)C(C)Oc2ccc(/C(C)=N\O)cc2)cc1 (stereo not given)	none
Cc1ccc(O)c(CP(=O)(c2ccccc2)c2ccccc2)c1	Lmaj promast 84.5
CCn1ccnc1CN(C)Cc1cn(-c2cccc(C)c2)nc1-c1cccc(F)c1	Lmaj promast 99
COc1cc(CNc2nc(C)c([N+](=O)[O-])c(C)c2C#N)cc(OC)c1	CHOP inhibitor 71
O=C(Nc1ccc(O)c2c(=O)cc(-c3ccccc3Cl)oc12)c1ccccc1Cl	none
O=C(/C=C\c1ccco1)Oc1cccc2cccnc12	Lmaj promast 97
CSCC[C@H](NC(=O)COc1ccc(Cl)cc1)c1nc2ccccc2[nH]1	none
CC1=CCC(C(=O)O)(C(=O)N/N=C/c2cccs2)C(c2ccc([N+](=O)[O-])cc2)C1 (stereo not given)	WT yeast gro inh 70
O=C(NC1CCCCC1)N1CCCc2ccccc21	none
COc1ccc(-c2cc3cc(OC)c(OC)cc3c(C)n2)cc1	none (no result: RAM inhibit, WT yeast gro inh, Lmaj promast)
Cn1c(/C=C(\C#N)C(N)=S)ccc1-c1ccc(Br)cc1	RAM inhibit 9.6
CCn1c(NCCCO)nc2c(c1=O)C(C)(CC)Cc1ccccc1-2 (stereo not given)	none (no result: RAM inhibit, WT yeast gro inh, Lmaj promast)
Cc1cccc(NC(=O)CNc2cc(C)ccc2C)c1	CHOP inhibitor 77
CCn1ccnc1CN(C)Cc1cn(-c2ccc(C)cc2)nc1-c1cccc(C)c1	CHOP inhibitor 83, WT yeast gro inh 68, Lmaj promast 78
S=C(Nc1cccc(Cl)c1)NC1CC2CCCC(C1)N2C1CCCC1 (stereo not given)	Lmaj promast 73
COC(=O)c1cc(OC)c(OC)cc1NCC(=O)Nc1ccc(OC)c(OC)c1	Lmaj promast 53.0
N=c1n(CCN2CCOCC2)c2ccccc2n1CC(O)COc1ccccc1 (stereo not given)	none
COc1ccccc1N=C1SC(C(=O)Nc2cccc(Cl)c2Cl)C(N)=C1C(N)=O (stereo not given)	none (no result: RAM inhibit, WT yeast gro inh, Lmaj promast)
Cc1cc(NC(=O)CCC(=O)N(c2ccccc2)C(C(=O)NC2CCCC2)c2ccccc2)no1 (stereo not given)	none
COc1ccc2c(c1)c1nc3ccccc3nc1n2CC(=O)OC(C)C	CHOP inhibitor 94
COCC1=C(C(=O)OC)C(c2ccco2)n2ncnc2N1 (stereo not given)	none (no result: RAM inhibit, WT yeast gro inh, Lmaj promast)
Cn1nc(-c2ccc(Cl)cc2)c2cc(C(=O)N3CCN(C(=O)c4ccco4)CC3)sc21	none
O=C(NCc1ccco1)c1ccc(Cn2cc([N+](=O)[O-])cn2)o1	none
CCSc1nc2c([nH]c3ccccc32)c(=O)n1C	CHOP inhibitor 77
OCCC1CN(Cc2cn[nH]c2C2CCCCC2)CCN1C1CCCC1 (stereo not given)	none
[NH-]c1ncnc2c1N=C[N+]2=CC=CCO	none (no result: RAM inhibit, WT yeast gro inh, Lmaj promast)
CC(NC(=O)CCCOc1ccc(Cl)cc1)c1ccccc1 (stereo not given)	none
Cc1ccc(NC(=O)CSc2nc(C)c(Cc3ccccc3)c(=O)[nH]2)cc1	none
Cc1noc(NS(=O)(=O)c2ccc(NC(=O)CCC3CCCCC3)cc2)c1C	none
COc1ccc(CN(C(=O)c2nsc(Cl)c2Cl)C(C(=O)NC2CCCC2)c2ccc(OC)cc2)cc1 (stereo not given)	none
C=C(C)COc1ccc2c(CC)cc(=O)oc2c1	none
CCN(CC)CCNC(=O)c1c(C)n(-c2ccccc2)c2cc(Br)c(OC)cc12	Lmaj promast 100.5
COC(=O)CC1C(=O)NCCN1C(=S)NC(=O)c1sc2ccccc2c1Cl (stereo not given)	none
COC(=O)[C@@]1(Cc2ccc(F)cc2)[C@H]2c3cc(C(=O)N4CCCC4)n(CCc4c[nH]c5ccc(OC)cc45)c3C[C@H]2CN1C(=O)c1ccccc1	Lmaj promast 79
Cc1cc(C(=O)CN2C(=O)CN(C)C2=O)c(C)n1-c1cccc(S(=O)(=O)N2CCOCC2)c1	none
C/C(=N\NC(=O)c1nonc1N)c1cccs1	none
CCCCCCC(=O)Nc1nc(C)c(-c2csc(Nc3ccc(Cl)cc3)n2)s1	Lmaj promast 52.2
CN(Cc1ccc(-n2cccn2)cc1)C(=O)c1cnn2c1NC(c1ccco1)CC2C(F)(F)F (stereo not given)	CHOP inhibitor 76
COc1ccc(S(=O)(=O)Nc2ccc(F)cc2)cc1N(C)S(=O)(=O)c1ccc(Cl)cc1	Lmaj promast 100
Cc1onc(-c2ccccc2Cl)c1C(=O)NCCCN1CCOCC1	Lmaj promast 53.1
COCCN(C(=S)Nc1cc(C)ccc1C)C(C)c1cccnc1 (stereo not given)	Lmaj promast 95
CCCCC1CCC(C(=O)OCC(=O)Nc2ccc(S(N)(=O)=O)cc2)CC1 (stereo not given)	Lmaj promast 52.0
Cc1c(Br)c([N+](=O)[O-])nn1C(C)C(=O)N1CCCc2ccccc21 (stereo not given)	none
Fc1ccc(Nc2ccnc(Nc3ccc(F)cc3)n2)cc1	Lmaj promast 95
O=Cc1ccccc1Oc1ccccc1	none
COc1cccc(OCC(O)CN2CCN(CCN3C(=O)c4cccc5cccc(c45)C3=O)CC2)c1 (stereo not given)	Lmaj promast 100
CCc1cc2c(=O)n(Cc3ccco3)c(SCC(=O)N3CCCc4ccccc43)nc2s1	none
CCCCN(CC)c1nc(N)c2c(N)nc(OCC)cc2c1C#N	CHOP inhibitor 94.7
COc1ccc(NS(=O)(=O)c2cc(NC(=O)c3cnc(C)cn3)ccc2N2CCCC2)cc1	Lmaj promast 95.3
Cc1cc(S(=O)(=O)NCc2ccccc2)ccc1OCC(=O)NCC1CCCO1 (stereo not given)	none
O=C(C1=C[C@H](c2ccccc2)C[C@H](OCc2ccc(CO)cc2)O1)N1CCOCC1	none
CC1(c2cc([N+](=O)[O-])cc([N+](=O)[O-])c2)CC(C)(C)N(C(=O)c2ccccc2)c2ccccc21 (stereo not given)	Lmaj promast 98
CN(C)Cc1nc2ccccc2c(=O)n1Cc1nc(-c2cccc([N+](=O)[O-])c2)cs1	Lmaj promast 52
CCCn1c(SCCc2ccccc2)nc2c1c(=O)[nH]c(=O)n2C	none
C=CCNCC(O)COc1ccc(C(C)=O)cc1OC (stereo not given)	none (no result: RAM inhibit, WT yeast gro inh, Lmaj promast)
Cc1cc(C)cc(OCC(=O)Nc2ccccc2C(=O)NCc2ccco2)c1	none
COc1ccc(C[C@@H]2CN3C(=NC[C@@H]3C)N2CCNC(=O)c2ccc(C)c(Br)c2)cc1	none
CCOC(=O)c1c(-c2ccc(C)o2)csc1NC(=O)CN1CCC(C(N)=O)CC1	none
CC(=O)c1cccc(NC(=S)NC(=O)c2ccc(Br)cc2)c1	Lmaj promast 54
